Measurements published in PubChem BioAssay AID837 (The Scripps Research Institute Molecular Screening Center, 2007).
Active and inactive are the calls of the source.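 Rule for the calls: active = relative FRET score above 0.01, or acceptor fluorescence over 30% below the sample-well median; inactive = the rest.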

molecular target: Protein Rev (Human immunodeficiency virus type 1 group M subtype B (isolate WMJ22)) (UniProt P05866); assay: disruptors of Rev peptide-RRE RNA complex – biochemical, FRET, acceptor and relative FRET calls, confirmation (AID 837); details: Fl-Rev peptide / Cy5-RRE RNA FRET, 1536-well; at 8 µM;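 note: relative FRET combines rise in Cy5 acceptor with fall in fluorescein donor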
Sequence (P05866 whole entry, looked up): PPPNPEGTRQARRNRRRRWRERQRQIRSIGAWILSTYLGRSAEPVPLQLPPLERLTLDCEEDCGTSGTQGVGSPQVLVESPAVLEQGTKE

Row | Compound | outcome
1 | CCC1=NNc2cccc3c(OC)ccc1c23 | inactive
2 | COn1cnnc1-c1ccccc1 | inactive
3 | CC(C)C(C(=O)O)N1C(=O)/C(=C/C=C/c2ccco2)SC1=S (stereo not given) | inactive; quenches the donor
4 | COC(=O)c1c(C(=O)OC)n(CCCN)c2ccc(C)cc12 | active
5 | CCCN1C2=NCCN2c2cc(C)c(C)cc21 | inactive
6 | O=c1[nH]c2cc(Br)cnc2nc1/C=C(\O)c1ccc(F)cc1 | inactive
7 | CCOc1cc(CNCCCN2CCOCC2)ccc1OCC(=O)Nc1cccc2ccccc12 | inactive
8 | CNCCCOc1ccc(C(C)(C)c2ccccc2)cc1 | active
9 | COc1ccc(CN(C)C2CCCCC2)c(C)c1C | inactive
10 | COc1ccc2nc(NC(=O)c3ccc(Br)s3)sc2c1 | inactive
11 | O=c1nc(N2CCCC2)nc(Nc2ccccc2)[nH]1 | inactive
12 | COc1ccc(Nc2nc(N)nc(CN(C)C3CCCCC3)n2)cc1 | active
13 | CC(C(=O)O)N1C(=O)/C(=C/C=C/c2ccco2)SC1=S (stereo not given) | inactive; quenches the donor
14 | CCCCOc1ccc(CSC(=N)N)cc1[N+](=O)[O-] | inactive
15 | O=C(O)c1ccc2c(c1)[C@@H]1C=CC[C@@H]1[C@H](c1ccccn1)N2 | inactive; quenches the donor
16 | COc1ccc2c3c(cccc13)NN=C2C | inactive
17 | Cc1ccc2[nH]c(=O)c3cc(C(=O)NCCN4CCN(C)CC4)sc3c2c1 | inactive
18 | Cc1ccc(C(=O)/C=C/c2ccccc2)o1 | inactive
19 | CCN(CC)CCOc1cc2c(nn1)Oc1ccccc1N2C | inactive
20 | Cc1nc(NC(=O)c2ccc(Br)o2)sc1C | inactive
